CDC25B-CDK2 inh – human CDC25B-CDK2/CyclinA binding inhibition; P30305+P24941; HTRF CDC25B-CDK2/CyclinA binding, anti-His/anti-Flag; hits give high values; z-score (concentration not given with the values); AID 1259370; 0.72% of 94,000 active; in the data active means z-score above about 3.2
TAR Tat displ – HIV-1 TAR-Tat binding disruption; HIV-1 TAR RNA, Tat peptide displacement FRET; hits give high values; z-score (test concentration not listed); 0.6% of 100,000 active; AID 1259389; active means z-score of 3 or more in at least 2 runs
Numbers without * were called inactive. The list is not random: actives were taken first. Their share in the collection is about 0.86%.

How did O=c1cc(-c2ccccc2)oc2cc(O)c(O)c(O)c12 do in these assays?
TAR Tat displ: 29.3*

How did c1ccc(C(c2ccccc2)c2nn3cnnc3s2)cc1 do in these assays?
CDC25B-CDK2 inh: -0.76; TAR Tat displ: -0.67

What do the screens show for `c1ccc(-c2ccc(C3Nc4cccc5cccc(c45)N3)cc2)cc1`?
CDC25B-CDK2 inh: 0.78; TAR Tat displ: 5.26

How did Brc1ccc(C2Nc3cccc4cccc(c34)N2)cc1 do in these assays?
CDC25B-CDK2 inh: -0.51; TAR Tat displ: -0.41

Results for Cc1ccccc1CSc1nc2c(cnn2-c2ccc(F)cc2)c(=O)[nH]1 ?
CDC25B-CDK2 inh: -0.4

How did CN(C)c1ccc(O)c2c1C[C@H]1C[C@H]3[C@H](N(C)C)C(=O)C(C(N)=O)=C(O)[C@@]3(O)C(=O)C1=C2O do in these assays?
TAR Tat displ: 19.6*

How did CCN(CC)C(=O)CSc1nc2nc(C)cc(C)c2c(=O)[nH]1 do in these assays?
CDC25B-CDK2 inh: 0.19

How did CCn1c(=O)n(CC(=O)O)c2ccccc21 do in these assays?
CDC25B-CDK2 inh: -1.54; TAR Tat displ: -1.07

How did N#Cc1nc(-c2ccc(COc3ccc(Cl)cc3)o2)oc1NCc1cccnc1 do in these assays?
CDC25B-CDK2 inh: -0.18; TAR Tat displ: -1.49

How did CC(C)Nc1cc(N2CCCC2)c2noc3c2c1C(=O)c1ccccc1-3 do in these assays?
CDC25B-CDK2 inh: -1.66; TAR Tat displ: -5.03

Results for O=C(/C=C/c1cccs1)NC(=S)NCc1ccccc1 ?
CDC25B-CDK2 inh: -2.05

How did Cc1cccc(COc2ccccc2C2CC(=O)Nc3c2c(C)nn3-c2ccc3nnc(C)n3n2)c1 (stereo not drawn) do in these assays?
TAR Tat displ: 0.41

What do the screens show for `COc1ccc(C(=O)CSc2nnc(-c3ccco3)c(-c3ccco3)n2)cc1`?
CDC25B-CDK2 inh: -1.2; TAR Tat displ: 20.2*

Results for Cc1ccc(CNC(=O)CC(C)CC2=NS(=O)(=O)c3ccccc3N2)o1 (stereo not drawn) ?
TAR Tat displ: 0.5

Results for O=C1c2ccccc2-c2onc3c(N4CCOCC4)cc(NC4CCCCC4)c1c23 ?
CDC25B-CDK2 inh: -0.89; TAR Tat displ: 0.24

How did COc1cc(NC(=O)CS(=O)(=O)c2cccc3nsnc23)cc(OC)c1 do in these assays?
TAR Tat displ: 0.73

What do the screens show for `Cc1ccc(C)n1-c1cccc(N)c1`?
CDC25B-CDK2 inh: 4.02; TAR Tat displ: -3.17

Results for Cc1nnc(NC(=O)C(=O)c2cc(C)n(-c3ccc(Cl)cc3)c2C)s1 ?
CDC25B-CDK2 inh: 0.27; TAR Tat displ: 1.19

Results for O=C(O)c1cc(NC(=O)c2cccc(N3C(=O)c4ccc([N+](=O)[O-])cc4C3=O)c2)cc(C(=O)O)c1 ?
CDC25B-CDK2 inh: 0.88

How did O=C(O)c1cc(N2C(=O)C3CCCCC3C2=O)ccc1Cl (stereo not drawn) do in these assays?
TAR Tat displ: 1.03

How did CCN(CC)S(=O)(=O)c1ccc(Nc2ncnc3c2nc2n3CCCCC2)cc1 do in these assays?
TAR Tat displ: -0.24

How did O=C(NCCCN1CCCC1)C1=Cc2sc3c(c2CS1)CCCC3 do in these assays?
TAR Tat displ: 1.98

What do the screens show for `Cc1ccc2c(c1)-c1cc(C)nn1C(c1cccc(O)c1O)N2` (stereo not drawn)?
CDC25B-CDK2 inh: 1.81; TAR Tat displ: 18.8*

How did COc1ccc(OC)c(C2/C(=C(/O)c3ccc(C)cc3)C(=O)C(=O)N2c2cccnc2)c1 (stereo not drawn) do in these assays?
CDC25B-CDK2 inh: 5.95*; TAR Tat displ: 0.4

How did O=C(CSc1ccsc1[N+](=O)[O-])NC1CCCC1 do in these assays?
CDC25B-CDK2 inh: -0.96; TAR Tat displ: -0.7

Results for COc1ccc(NC(=O)C(C)Sc2nnc(Cc3c(C)nc4c(C)cccn4c3=O)n2C)cc1 (stereo not drawn) ?
CDC25B-CDK2 inh: 7.15*; TAR Tat displ: -0.94

What do the screens show for `CCOC(=O)c1nc2ccccc2n(C(C)=O)c1=O`?
CDC25B-CDK2 inh: 19.4*; TAR Tat displ: 0.02

What do the screens show for `COC(=O)c1c(NC(=O)c2ccccc2C(=O)O)sc2c1CCC2`?
CDC25B-CDK2 inh: 0.85; TAR Tat displ: 1.75

How did COC(=O)c1c(SCC(=O)Nc2ccc(F)cc2)[nH]c2ccc(Cl)cc2c1=O do in these assays?
TAR Tat displ: 16.1*

Results for O=C(CCCN1C(=O)c2cccnc2Oc2ccc(Cl)cc21)NCCCN1CCCC1=O ?
TAR Tat displ: 1.77

Results for COc1ccc(C2CC(=O)N3CN(CCC(C)C)CSC3=C2C#N)cc1 (stereo not drawn) ?
CDC25B-CDK2 inh: -1.23; TAR Tat displ: 1.5

Results for C=CCc1ccccc1OCc1cc(=O)n2ccsc2n1 ?
CDC25B-CDK2 inh: -1.15; TAR Tat displ: 0.27

How did Cc1ccc(S(=O)(=O)/N=C2\C=C(n3cnc4ccccc43)C(=O)c3ccccc32)cc1 do in these assays?
CDC25B-CDK2 inh: 17.3*

What do the screens show for `COc1ccc(CNc2cc(C)nc3c(-c4ccc(OC)c(OC)c4)c(C)nn23)cc1`?
CDC25B-CDK2 inh: -2.53; TAR Tat displ: 0.44

How did Nc1ccc2nc(SCC(=O)c3ccc(Br)cc3)sc2c1 do in these assays?
CDC25B-CDK2 inh: -4.38; TAR Tat displ: -1.35

Results for Cc1ccc(S(=O)(=O)Nc2cc(S(=O)(=O)c3ccc(C)cc3)c(O)c3cccnc23)cc1 ?
CDC25B-CDK2 inh: 0.77; TAR Tat displ: 1.5

How did CCC(C(=O)Nc1cccc(Cl)c1)n1nc(C)c2sc3ccccc3c2c1=O (stereo not drawn) do in these assays?
CDC25B-CDK2 inh: 0.04; TAR Tat displ: 12.6*

What do the screens show for `Cc1cc(C)nc(SCCS(=O)(=O)Cc2ccc(Cl)cc2)n1`?
CDC25B-CDK2 inh: -1.79

Results for CN(C)S(=O)(=O)N(CC(=O)N1CCc2ccccc2C1)c1ccccc1 ?
CDC25B-CDK2 inh: -1.72; TAR Tat displ: 11*

What do the screens show for `COc1cc(NS(=O)(=O)c2cc(-c3cc(C)no3)ccc2C(C)C)cc(OC)c1`?
TAR Tat displ: -0.39

Results for O=C(CCCc1nc(-c2ccncc2)no1)Nc1nccs1 ?
CDC25B-CDK2 inh: -0.98; TAR Tat displ: -0.12

How did CN(Cc1ccccc1)S(=O)(=O)c1ccc2[nH]c3c(c2c1)CCCC3 do in these assays?
TAR Tat displ: -0.25

How did O=c1c(-c2ccccc2)cc(-c2ccccc2)nn1Cc1ccccc1F do in these assays?
CDC25B-CDK2 inh: -2.38

How did CCc1ccc(C(c2ccc(CC)o2)c2cc3c(cc2[N+](=O)[O-])OCCO3)o1 do in these assays?
CDC25B-CDK2 inh: 4.4*

How did Cc1cc(C(=O)C(=O)Nc2nncs2)c(C)n1-c1ccccc1 do in these assays?
CDC25B-CDK2 inh: -2.44; TAR Tat displ: 6.91

How did COc1ccc(-c2cc3nc(C)cc(NCc4cccnc4)n3n2)cc1OC do in these assays?
CDC25B-CDK2 inh: -2.08; TAR Tat displ: 5.06*

What do the screens show for `COc1ccc(CNc2cc(-c3ccccc3)nc3nncn23)cc1`?
CDC25B-CDK2 inh: 3.9; TAR Tat displ: 0.51

How did COc1ccc(C2CC(=O)N3CN(C(C)c4ccccc4)CSC3=C2C#N)cc1OC (stereo not drawn) do in these assays?
CDC25B-CDK2 inh: 5.51*; TAR Tat displ: 1.07

How did O=C(Nc1ccc(F)cc1)c1ccc(Cn2nc(N3CCN(c4ccc(F)cc4)CC3)ccc2=O)o1 do in these assays?
TAR Tat displ: 0.64

Results for Cc1cc(C)c2c(=O)[nH]c(SCC(=O)c3ccc(O)c(O)c3)nc2n1 ?
CDC25B-CDK2 inh: -0.31; TAR Tat displ: 30.5*

What do the screens show for `O=C1CC(c2ccccc2F)C2=C(CC(c3ccccc3Cl)CC2=O)N1` (stereo not drawn)?
CDC25B-CDK2 inh: -1.38; TAR Tat displ: 1.35

What do the screens show for `Nc1c(-c2nc(-c3ccc4c(c3)OCO4)no2)nnn1-c1cccc(Cl)c1`?
TAR Tat displ: 0.19

What do the screens show for `Nc1cccc(N2CCn3c(nc4cc(Cl)ccc43)C2)c1`?
CDC25B-CDK2 inh: -0.91; TAR Tat displ: -5.08

High-throughput results (PubChem BioAssay)
